Results filed as inconclusive are left out. Activity calls are given as the source filed them. Unless noted, the rule behind the calls is not given here.
Tests used:
[1] = qHTS profiling for inhibitors of Plasmodium falciparum (3D7) proliferation (AID 743322);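 note: infected erythrocytes exposed to compound for 72 h before lysis; 100% = DMSO vehicle wells and 0% = 0.29 µM artemisinin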; conditions: P. falciparum 3D7 proliferation; at 28.7 µM (top of the series)
Procedure, shortened: (§1)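 Parasite DNA was quantified by SYBR Green I fluorescence (ex 485, em 535 nm) after overnight lysis in saponin/Triton buffer at room temperature. Cultures at 0.3% parasitemia and 2.5% hematocrit were first exposed to compound for 72 h at 37 C; signals were normalised to artemisinin (0.29 uM) and vehicle wells.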

[2] = qHTS profiling for inhibitors of Plasmodium falciparum (DD2) proliferation (AID 743323); conditions: lower = more inhibition; at 28.7 µM (top of the series)
Procedure, shortened: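 Parasite DNA quantified by SYBR Green fluorescence (ex 485, em 535 nm) after saponin/Triton lysis and overnight dark incubation. Cultures: 0.3% parasitemia, 2.5% hematocrit, 72 h, 37 C; data scaled between DMSO and 0.29 uM artemisinin.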

[3] = qHTS profiling for inhibitors of Plasmodium falciparum (HB3) proliferation (AID 743324; active = well fitted curve in the direction sought with a large enough effect; an effect the other way counts as inactive or inconclusive;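 note: 100% = DMSO vehicle wells and 0% = artemisinin-treated control wells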); conditions: Plasmodium falciparum HB3 blood-stage proliferation; at 28.7 µM (top of the series)
Procedure, shortened: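 SYBR Green fluorescence (485 ex/535 em) of lysed cultures, incubated overnight at room temperature in the dark, quantifies parasite DNA. Infected erythrocytes at 0.3% parasitemia and 2.5% hematocrit were exposed 72 h; values normalized to DMSO and 0.29 uM artemisinin controls.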

[4] = qHTS profiling of the MIPE4 collection as inhibitors of Plasmodium falciparum (3D7) proliferation (AID 743344);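 note: scaled between DMSO vehicle wells and 0.29 µM artemisinin as full inhibition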; conditions: P. falciparum 3D7 in erythrocytes, SYBR Green DNA fluorescence, 72 h; at 28.5 µM (top of the series) unless noted
Procedure, shortened: as §1

[5] = qHTS profiling of the MIPE4 collection as inhibitors of Plasmodium falciparum (DD2) proliferation (AID 743345); conditions: P. falciparum Dd2 in erythrocytes, SYBR Green DNA, 72 h; at 28.5 µM (top of the series) unless noted
Procedure, shortened: as §1

[6] = qHTS profiling of the MIPE4 collection as inhibitors of Plasmodium falciparum (DD2) proliferation (Rep 2) (AID 743346); conditions: P. falciparum Dd2 in erythrocytes, SYBR Green DNA, 72 h; at 28.5 µM (top of the series) unless noted
Procedure, shortened: as §1

[7] = qHTS profiling of the MIPE4 collection as inhibitors of Plasmodium falciparum (HB3) proliferation (AID 743347);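 note: plate controls were DMSO vehicle wells for no effect and artemisinin wells for full effect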; conditions: P. falciparum HB3 in erythrocytes, SYBR Green DNA, 72 h; at 28.5 µM (top of the series) unless noted
Procedure, shortened: as §1

[8] = High-throughput drug toxicity screening in the BPDCN cell line Gen2.2 (AID 1224824); conditions: Gen2.2 BPDCN cells; at 45.8 µM (top of the series) unless noted;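 note: cells exposed to compounds for 48 h before reading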
Procedure, shortened: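 CellTiter-Glo luminescence after 48 h compound exposure of Gen2.2 cells; percent activity set with DMSO as 100% and bortezomib (9.2 uM final) as 0%. Cells seeded at 500 per well, RPMI + 10% FBS, 37 °C.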

[9] = High-throughput drug toxicity screening in the BPDCN cell line Cal-1 (AID 1224825); conditions: Cal-1 BPDCN cell viability, qHTS; at 45.8 µM (top of the series) unless noted
Procedure, shortened: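 Percent activity derived from CellTiter-Glo luminescence, scaling DMSO to 100% and 9.2 uM final bortezomib to 0%. BPDCN Cal-1 cells (500/well, RPMI plus 10% FBS) incubated with compounds 48 hours at 37C before reading.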

[10] = qHTS assay for measurement of the activity of small molecule inhibitors on Zika virus induced Caspase-3 activity in human iPSC derived neural progenitor cells (hNPCs) (AID 1224857; active = well fitted curve in the direction sought with a large enough effect; an effect the other way counts as inactive or inconclusive; note: nearly all actives have a fitted effect of over 65% in size; note: potency is the fitted concentration of half-maximal effect)
Procedure, shortened: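 After overnight (16–20 h) culture at 350 cells/well, hNPCs get compound, then ZIKV 2 FFU/cell one hour later. Six hours on, Caspase-Glo 3/7 is added and luminescence measured.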

Structure (SMILES) | remaining parasite growth % (stronger effect = lower value) [1] | activity, percent of control [2] | remaining proliferation (% of control), lower = more inhibition [3] | parasite growth, % of DMSO control [4] | parasite growth remaining, % of DMSO control (lower = more inhibition) [5] | parasite growth, % of control (lower = inhibition) [6] | growth, % of control [7] | cell viability, % of control (lower = more cytotoxic) [8] | viability (% of control) [9] | Potency [10]
COc1ncc(-c2ccc3nccc(-c4ccnnc4)c3c2)cc1NS(=O)(=O)c1ccc(F)cc1F | -1.12% | -0.177% | -1.02% | 4.65% | 7.55% | 6.02% | 4.97% | 3.44% | 3.33% | inactive
CCOc1ccc(Nc2nc(-c3c(C)nc4ccccn34)cs2)cc1 | 2.43% | 5.76% | 7.43% | 11.9% | 17.3% | – | 4.43% | 11% | 7.46% | inactive
CCc1ccc(OCc2ccccc2C(=O)Nc2ccc3nc(C)cc(N)c3c2)cc1 | -0.867% | 0.0556% | 0.0187% | 5.35% | 6.22% | 24.8% | 10% | 7.97% | 4.73% | inactive
NC(CO)(CO)CCc1ccc(Sc2cccc(OCc3ccccc3)c2)cc1Cl | -0.423% | 1.55% | -1.39% | 4.87% | 8.96% | 15.3% | 6.89% | 7.64% | 5.26% | inactive
CCS(=O)(=O)N1CC(CC#N)(n2cc(-c3ncnc4[nH]ccc34)cn2)C1 | – | – | – | – | – | – | – | 134% | 17.5% | –
CN1[C@@H]2CCC[C@@H]1CC(NC(=O)c1nn(C)c3ccccc13)C2 (stereo not given in full) | – | – | – | – | – | – | – | 97.5% | 105% | –
CCn1cc(C(=O)O)c(=O)c2ccc(C)nc21 | – | – | – | – | – | – | – | 120% | 113% | –
CC(=O)Nc1ccc([C@H](C)C(=O)Nc2ncc(C(C)C)s2)cc1 | 95.5% | 101% | 93.4% | 5.36% | 104% | 7.23% | 2.84% | 7.33% | 6.1% | 14.8 µM (active)
Cc1ccc(F)c(NC(=O)Nc2ccc(-c3cccc4[nH]nc(N)c34)cc2)c1 | 81.3% | 67.8% | 23.1% | 6.52% | 37.7% | 13.4% | 9.71% | 5.38% | 1.55% | inactive
CC(=O)N(C)C1(c2ccccc2)CCN(CCC[C@]2(c3ccc(Cl)c(Cl)c3)CCCN(C(=O)c3ccccc3)C2)CC1 | -0.589% | -0.455% | -1.35% | 6.96% | 7.14% | 38.7% | 7.98% | 9.34% | 7.8% | inactive
CC(C)(C)C(=O)Oc1ccc2c(c1)nc(NC(=O)c1cccc([N+](=O)[O-])c1)n2CCCO | 92% | 82% | 53.3% | 21.2% | 46.4% | 22.2% | 10.6% | 190% | 102% | inactive
